From PubChem BioAssay (Tox21)
Records with an inconclusive call do not appear. Active and inactive are the calls of the source. The call rests on the fitted dose curve.

experiment: qHTS assay to identify small molecule agonists of the hypoxia (HIF-1) signaling pathway - cell viability counter screen (AID 1224844); conditions: HRE-bla ME-180 viability, CellTiter-Glo luminescence, 17 h; series mostly up to 76.8 µM; activity change, negative = cytotoxicity: at the top concentration; further: nearly all actives have a fitted effect of over 50% in size
Procedure, shortened: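 Cytotoxicity measured by CellTiter-Glo ATP luminescence in the wells also read for beta-lactamase signal. Cells were HRE-bla ME-180 (2,000/well, 0.5% dialyzed FBS), exposed to compounds for 17 h at 37C.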
On the % scale 0 is the no-effect control and ±100 the full control effect.

**Q.** Which “activity change, negative = cytotoxicity” value does the source give for `Nc1nc(Cl)cc(Cl)n1` here?
**A.** The value was -0.215% (inactive).

**Q.** With `Cc1ccc(NC(N)=O)cc1` as the compound, how does the “activity change, negative = cytotoxicity” value read?
**A.** Its value is -0.122% (inactive).

**Q.** For `CCCC(=O)C(CC)Sc1ccoc1C` (configuration not stated), which “activity change, negative = cytotoxicity” value is on record?
**A.** The value was 8.55% (inactive).

**Q.** With `Cc1ccc(O)c(C(=O)c2ccccc2)c1` as the compound, how does the “activity change, negative = cytotoxicity” value read?
**A.** The value was -4.44% (inactive).

**Q.** With `CCOC(=O)c1ccc(N(C)C)cc1` as the compound, how does the “activity change, negative = cytotoxicity” value read?
**A.** The value was 4.13% (inactive).

**Q.** With `COC(=O)c1c(C)cc(O)c(C)c1O` as the compound, how does the “activity change, negative = cytotoxicity” value read?
**A.** Its value is 10.5% (inactive).

**Q.** Which “activity change, negative = cytotoxicity” value does the source give for `COc1cc(NS(=O)(=O)c2ccc(N)cc2)ncn1` here?
**A.** Its value is 5.7% [at 35.3 µM] (inactive).

**Q.** Which “activity change, negative = cytotoxicity” value does the source give for `Clc1ccc2c(c1)Nc1ccccc1S2` here?
**A.** Its value is 7.57% [at 35.3 µM] (inactive).

**Q.** For `O=Cc1ccccc1S(=O)(=O)O`, which “activity change, negative = cytotoxicity” value is on record?
**A.** Its value is 12.1% (inactive).

**Q.** For `CC(C)(O)c1ccc(C(C)(C)O)cc1`, which “activity change, negative = cytotoxicity” value is on record?
**A.** Its value is 10.6% (inactive).

**Q.** Which “activity change, negative = cytotoxicity” value does the source give for `COc1cc(C(=O)NC2CCCNC2)cc(OC)c1OC` (configuration not stated) here?
**A.** Its value is 6.63% [at 35.3 µM] (inactive).

**Q.** Which “activity change, negative = cytotoxicity” value does the source give for `Cc1nc2ccc(Cl)cc2[nH]1` here?
**A.** Its value is 9.63% (inactive).

**Q.** For `COC(=O)C(c1ccccc1Cl)N1CCc2sccc2C1` (configuration not stated), which “activity change, negative = cytotoxicity” value is on record?
**A.** Its value is 5.49% [at 35.3 µM] (inactive).

**Q.** Which “activity change, negative = cytotoxicity” value does the source give for `CC1(C)S[C@@H]2[C@H](NC(=O)Cc3ccccc3)C(=O)N2[C@H]1C(=O)O` (tested in a mixture with another compound) here?
**A.** The value was 0.743% [at 35.3 µM] (inactive).

**Q.** With `CCCCC(CC)CCC(CC(C)C)OS(=O)(=O)O` (configuration not stated) as the compound, how does the “activity change, negative = cytotoxicity” value read?
**A.** Its value is -16.2% (inactive).

**Q.** For `Nc1cc(S(=O)(=O)O)ccc1O`, which “activity change, negative = cytotoxicity” value is on record?
**A.** Its value is 5.85% (inactive).

**Q.** Which “activity change, negative = cytotoxicity” value does the source give for `O=C(O)COc1ccc2ccccc2c1` here?
**A.** Its value is 0.179% (inactive).

**Q.** For `O=S(=O)(O)CC(O)CCl` (configuration not stated), which “activity change, negative = cytotoxicity” value is on record?
**A.** Its value is 6.59% (inactive).

**Q.** With `O=C(c1ccccc1)c1cccc(O)c1` as the compound, how does the “activity change, negative = cytotoxicity” value read?
**A.** The value was 7.47% (inactive).

**Q.** Which “activity change, negative = cytotoxicity” value does the source give for `O=C1Nc2ccccc2C1=O` here?
**A.** The value was -5.67% (inactive).

**Q.** With `CCCC(C)C(O)CC` (configuration not stated) as the compound, how does the “activity change, negative = cytotoxicity” value read?
**A.** The value was 7.22% (inactive).

**Q.** Which “activity change, negative = cytotoxicity” value does the source give for `Cc1cc(N)no1` here?
**A.** The value was -2.54% (inactive).

**Q.** Which “activity change, negative = cytotoxicity” value does the source give for `NNC(=O)OCc1ccccc1` here?
**A.** The value was -17.9% (inactive).

**Q.** For `CCCCCCC(O)CO` (configuration not stated), which “activity change, negative = cytotoxicity” value is on record?
**A.** Its value is 5.67% (inactive).

**Q.** With `C=CCOC(=O)CCCCCCCC` as the compound, how does the “activity change, negative = cytotoxicity” value read?
**A.** Its value is 4.77% (inactive).

**Q.** With `Cc1cc(C)c(C)c(C)c1` as the compound, how does the “activity change, negative = cytotoxicity” value read?
**A.** Its value is -0.829% (inactive).

**Q.** Which “activity change, negative = cytotoxicity” value does the source give for `Cc1cc2c(cc1CC(=O)c1sccc1S(=O)(=O)Nc1onc(C)c1Cl)OCO2` here?
**A.** Its value is -4.88% [at 35.3 µM] (inactive).
